In ChEMBL document CHEMBL3988442, “University of Dundee, Small-Polar-MMV Screening Library” (2021):
For some assays here: Measured potencies and affinities stand elsewhere.

Columns and labels:
Parameters in all cases: scale not given: direction of the effect not stated beside the values
[1] = target: Protein translocase subunit SecA (Escherichia coli (strain K12)) (UniProt P10408); test: Assay to Identify E. coli SecA ATPase Inhibitors; assay type: functional; settings: 30 µM
[2] = target: T1, Ubiquitin-activating enzyme e1, putative (Leishmania donovani (strain BPK282A1)) (UniProt E9BSI1); test: Leishmania donovani Ubiquitin Activating Enzyme (LdE1); assay type: functional; settings: 30 µM
T1 sequence (whole entry): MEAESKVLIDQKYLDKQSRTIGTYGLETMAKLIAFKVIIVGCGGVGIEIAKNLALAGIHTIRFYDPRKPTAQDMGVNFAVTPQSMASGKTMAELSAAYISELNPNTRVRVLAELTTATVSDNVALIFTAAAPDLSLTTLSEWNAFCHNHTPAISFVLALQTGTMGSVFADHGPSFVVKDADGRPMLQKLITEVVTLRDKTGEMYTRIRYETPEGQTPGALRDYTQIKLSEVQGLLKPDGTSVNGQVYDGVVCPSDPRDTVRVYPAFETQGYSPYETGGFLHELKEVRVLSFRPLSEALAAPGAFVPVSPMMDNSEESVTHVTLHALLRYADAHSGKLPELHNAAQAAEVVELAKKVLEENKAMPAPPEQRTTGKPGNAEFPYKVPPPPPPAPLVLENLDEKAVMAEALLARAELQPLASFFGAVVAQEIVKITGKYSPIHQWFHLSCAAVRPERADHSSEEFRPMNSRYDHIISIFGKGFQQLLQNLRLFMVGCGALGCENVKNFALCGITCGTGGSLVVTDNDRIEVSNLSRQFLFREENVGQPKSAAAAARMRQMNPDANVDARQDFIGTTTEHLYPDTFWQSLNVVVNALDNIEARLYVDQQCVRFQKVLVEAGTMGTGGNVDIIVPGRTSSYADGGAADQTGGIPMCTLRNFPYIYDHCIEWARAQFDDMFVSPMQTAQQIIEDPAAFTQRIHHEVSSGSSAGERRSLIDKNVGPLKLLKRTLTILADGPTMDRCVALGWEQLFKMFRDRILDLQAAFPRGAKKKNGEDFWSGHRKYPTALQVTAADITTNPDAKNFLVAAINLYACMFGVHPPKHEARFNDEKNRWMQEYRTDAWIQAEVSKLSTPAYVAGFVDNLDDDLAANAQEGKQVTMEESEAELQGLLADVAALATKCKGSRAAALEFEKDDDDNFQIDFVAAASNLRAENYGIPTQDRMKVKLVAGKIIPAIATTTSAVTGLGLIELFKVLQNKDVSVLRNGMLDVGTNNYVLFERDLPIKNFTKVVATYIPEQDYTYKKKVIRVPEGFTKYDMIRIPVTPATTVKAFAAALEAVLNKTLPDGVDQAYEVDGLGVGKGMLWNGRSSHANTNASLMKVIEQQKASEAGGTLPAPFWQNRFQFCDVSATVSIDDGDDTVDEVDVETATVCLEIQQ

[3] = target: AMP-activated protein kinase, AMPK (Homo sapiens) (UniProt P54646+O43741+P54619+Q9UGJ0+Q9Y478+Q13131+Q9UGI9); test: AMP-dependent Kinase enzyme assay. An in vitro enzyme assay that detects ADP turnover that is directly proportional to AMPK activity. This uses naive AMPK that is activated during the assay with MK-8722; assay type: functional; settings: 30 µM
[4] = target: Sialic acid-binding Ig-like lectin 9 (Homo sapiens) (UniProt Q9Y336); test: Hs-Siglec9 ALPHAscreen SOP 20170721; settings: 10 µM
Trypanosoma cruzi = test: Trypanosoma cruzi phosphomannomutase and mannose-1-phosphate guanylyltransferase assay; assay type: functional; settings: 10 µM
[5] = target: T2, Arginase-2, mitochondrial (Homo sapiens) (UniProt P78540); test: in vitro enzyme assay to detect the production of urea directly proportional to the activity of Arginase II; assay type: functional; settings: 33.3 µM; note: in the data most compounds retested in dose-response had high values
T2 sequence (whole entry): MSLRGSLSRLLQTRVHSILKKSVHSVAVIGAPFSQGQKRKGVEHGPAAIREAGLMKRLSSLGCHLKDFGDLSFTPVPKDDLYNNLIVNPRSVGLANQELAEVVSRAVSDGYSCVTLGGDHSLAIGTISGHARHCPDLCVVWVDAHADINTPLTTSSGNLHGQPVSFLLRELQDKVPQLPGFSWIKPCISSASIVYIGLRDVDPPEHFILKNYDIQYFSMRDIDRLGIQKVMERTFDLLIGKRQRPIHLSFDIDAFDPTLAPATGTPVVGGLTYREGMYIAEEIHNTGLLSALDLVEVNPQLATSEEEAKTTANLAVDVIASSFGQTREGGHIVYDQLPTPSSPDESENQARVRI

[6] = target: T3, Proteasome subunit beta (Trypanosoma cruzi) (UniProt O96673); test: Trypanosoma cruzi proteasome chymotrypsin-like activity (TcProtChymo) assay.; note: in the data most compounds retested in dose-response had high values; assay type: functional; settings: 9.37 µM
T3 sequence (whole entry): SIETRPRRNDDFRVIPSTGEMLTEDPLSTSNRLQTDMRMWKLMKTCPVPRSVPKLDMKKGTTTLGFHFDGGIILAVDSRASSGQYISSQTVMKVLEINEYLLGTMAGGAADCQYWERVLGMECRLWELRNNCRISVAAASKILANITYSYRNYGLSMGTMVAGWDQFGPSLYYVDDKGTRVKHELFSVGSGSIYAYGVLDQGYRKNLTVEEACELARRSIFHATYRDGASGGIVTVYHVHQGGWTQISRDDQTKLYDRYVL

Homo sapiens = organism: Homo sapiens; test: To identify inhibition of the IFN signalling (Jak-Stat) pathway via expression of an eGFP reporter gene under the control of an IFN-stimulated response element (ISRE) containing MxA promoter.; assay type: functional; settings: 30 µM
[7] = target: T4, Tyrosyl-tRNA synthetase, putative (Trypanosoma cruzi (strain CL Brener)) (UniProt Q4DSP6); test: Trypanosoma cruzi tyrosyl tRNA synthetase (TcYRS) _High Tyrosine SOP; assay type: functional; settings: 30 µM; note: in the data most compounds retested in dose-response had high values
T4 sequence (whole entry): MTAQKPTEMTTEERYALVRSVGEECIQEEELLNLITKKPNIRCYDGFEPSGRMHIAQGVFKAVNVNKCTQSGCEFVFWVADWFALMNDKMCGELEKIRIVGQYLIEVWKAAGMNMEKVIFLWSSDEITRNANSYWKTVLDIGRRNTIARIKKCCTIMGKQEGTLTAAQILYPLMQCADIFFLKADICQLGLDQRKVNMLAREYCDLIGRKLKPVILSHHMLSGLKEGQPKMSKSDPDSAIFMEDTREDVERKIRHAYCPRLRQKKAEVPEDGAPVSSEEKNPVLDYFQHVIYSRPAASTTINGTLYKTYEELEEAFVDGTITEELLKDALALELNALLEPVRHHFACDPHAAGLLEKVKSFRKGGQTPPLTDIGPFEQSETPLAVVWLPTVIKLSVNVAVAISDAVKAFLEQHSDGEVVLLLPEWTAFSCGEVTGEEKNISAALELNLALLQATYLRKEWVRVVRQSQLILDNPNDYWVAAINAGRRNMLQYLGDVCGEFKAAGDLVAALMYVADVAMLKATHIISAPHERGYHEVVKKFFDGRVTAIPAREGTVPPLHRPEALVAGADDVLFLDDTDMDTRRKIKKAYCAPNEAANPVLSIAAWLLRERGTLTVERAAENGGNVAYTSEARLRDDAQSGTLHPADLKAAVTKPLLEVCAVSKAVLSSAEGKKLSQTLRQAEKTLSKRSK

[8] = target: T4, Tyrosyl-tRNA synthetase, putative (Trypanosoma cruzi (strain CL Brener)); test: Trypanosoma cruzi tyrosyl tRNA synthetase (TcYRS) SOP; assay type: functional; settings: 30 µM
[9] = target: Chromo domain-containing protein 1 (Saccharomyces cerevisiae (strain ATCC 204508 / S288c) (Baker's yeast)) (UniProt P32657); test: ScCHD-1 Enzyme Inhibition Assay; assay type: functional; settings: 30 µM; note: in the data most compounds retested in dose-response had high values
Sequence of Chromo domain-containing protein 1 (Saccharomyces cerevisiae (strain ATCC 204508 / S288c) (Baker's yeast)) (P32657 whole entry, the tested form may be a part): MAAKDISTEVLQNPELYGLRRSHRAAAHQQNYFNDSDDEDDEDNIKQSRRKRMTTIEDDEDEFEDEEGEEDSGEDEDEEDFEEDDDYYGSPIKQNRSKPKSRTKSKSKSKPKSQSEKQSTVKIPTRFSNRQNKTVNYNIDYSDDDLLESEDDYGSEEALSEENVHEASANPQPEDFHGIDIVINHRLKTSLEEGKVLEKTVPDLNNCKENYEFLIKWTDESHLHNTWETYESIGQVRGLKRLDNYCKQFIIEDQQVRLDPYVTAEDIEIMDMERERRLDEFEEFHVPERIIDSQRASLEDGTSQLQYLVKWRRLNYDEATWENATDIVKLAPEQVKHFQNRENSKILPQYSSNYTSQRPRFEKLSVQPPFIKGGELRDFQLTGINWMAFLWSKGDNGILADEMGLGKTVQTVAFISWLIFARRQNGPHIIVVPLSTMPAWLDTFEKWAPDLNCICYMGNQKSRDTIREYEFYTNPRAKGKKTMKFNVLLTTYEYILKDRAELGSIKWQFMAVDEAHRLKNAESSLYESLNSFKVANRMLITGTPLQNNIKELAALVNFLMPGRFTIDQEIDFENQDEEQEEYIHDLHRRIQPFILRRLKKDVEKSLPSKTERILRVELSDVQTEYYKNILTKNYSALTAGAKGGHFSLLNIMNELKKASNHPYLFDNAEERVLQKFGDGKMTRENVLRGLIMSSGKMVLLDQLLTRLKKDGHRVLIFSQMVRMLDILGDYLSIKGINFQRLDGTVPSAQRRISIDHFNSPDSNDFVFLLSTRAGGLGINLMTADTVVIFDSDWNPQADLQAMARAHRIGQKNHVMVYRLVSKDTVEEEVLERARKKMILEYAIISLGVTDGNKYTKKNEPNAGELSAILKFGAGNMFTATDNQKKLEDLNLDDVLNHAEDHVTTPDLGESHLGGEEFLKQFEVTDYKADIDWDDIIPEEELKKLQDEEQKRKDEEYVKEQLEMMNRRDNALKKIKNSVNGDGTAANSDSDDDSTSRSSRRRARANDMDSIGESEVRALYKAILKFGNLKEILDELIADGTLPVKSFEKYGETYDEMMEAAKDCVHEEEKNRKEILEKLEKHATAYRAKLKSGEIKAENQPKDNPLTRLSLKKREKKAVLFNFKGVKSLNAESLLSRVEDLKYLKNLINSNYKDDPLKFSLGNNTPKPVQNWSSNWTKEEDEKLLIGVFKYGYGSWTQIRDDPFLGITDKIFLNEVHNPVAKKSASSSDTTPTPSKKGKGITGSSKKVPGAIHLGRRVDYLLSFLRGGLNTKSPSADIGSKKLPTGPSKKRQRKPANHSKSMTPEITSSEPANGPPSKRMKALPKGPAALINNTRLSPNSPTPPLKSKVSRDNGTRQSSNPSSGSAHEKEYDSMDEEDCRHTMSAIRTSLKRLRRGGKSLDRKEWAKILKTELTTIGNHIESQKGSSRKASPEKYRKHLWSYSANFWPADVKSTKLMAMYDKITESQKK

Sequence of Protein translocase subunit SecA (Escherichia coli (strain K12)) (P10408 whole entry): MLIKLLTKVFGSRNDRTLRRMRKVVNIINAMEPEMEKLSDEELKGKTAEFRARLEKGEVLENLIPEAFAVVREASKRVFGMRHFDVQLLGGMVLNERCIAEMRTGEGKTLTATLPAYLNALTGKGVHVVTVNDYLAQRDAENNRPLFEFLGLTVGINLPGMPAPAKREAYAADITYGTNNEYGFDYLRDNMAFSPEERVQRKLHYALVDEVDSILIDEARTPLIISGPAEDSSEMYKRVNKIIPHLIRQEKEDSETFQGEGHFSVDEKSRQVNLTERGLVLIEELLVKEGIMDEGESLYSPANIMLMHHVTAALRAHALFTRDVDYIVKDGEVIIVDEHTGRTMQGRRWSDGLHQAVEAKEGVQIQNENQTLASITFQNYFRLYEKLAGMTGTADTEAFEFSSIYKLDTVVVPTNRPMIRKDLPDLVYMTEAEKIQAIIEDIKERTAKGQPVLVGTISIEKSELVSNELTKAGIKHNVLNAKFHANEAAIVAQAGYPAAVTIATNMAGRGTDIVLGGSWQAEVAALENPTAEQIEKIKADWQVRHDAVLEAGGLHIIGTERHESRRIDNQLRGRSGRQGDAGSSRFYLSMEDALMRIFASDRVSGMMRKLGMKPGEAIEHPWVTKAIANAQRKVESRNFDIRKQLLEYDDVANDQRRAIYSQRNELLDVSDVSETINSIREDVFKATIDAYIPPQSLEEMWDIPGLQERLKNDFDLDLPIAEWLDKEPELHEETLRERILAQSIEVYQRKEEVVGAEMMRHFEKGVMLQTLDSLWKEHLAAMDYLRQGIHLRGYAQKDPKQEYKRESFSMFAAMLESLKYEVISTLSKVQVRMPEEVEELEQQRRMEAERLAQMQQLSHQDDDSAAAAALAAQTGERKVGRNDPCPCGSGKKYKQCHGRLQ
Sequence of Sialic acid-binding Ig-like lectin 9 (Homo sapiens) (Q9Y336 whole entry): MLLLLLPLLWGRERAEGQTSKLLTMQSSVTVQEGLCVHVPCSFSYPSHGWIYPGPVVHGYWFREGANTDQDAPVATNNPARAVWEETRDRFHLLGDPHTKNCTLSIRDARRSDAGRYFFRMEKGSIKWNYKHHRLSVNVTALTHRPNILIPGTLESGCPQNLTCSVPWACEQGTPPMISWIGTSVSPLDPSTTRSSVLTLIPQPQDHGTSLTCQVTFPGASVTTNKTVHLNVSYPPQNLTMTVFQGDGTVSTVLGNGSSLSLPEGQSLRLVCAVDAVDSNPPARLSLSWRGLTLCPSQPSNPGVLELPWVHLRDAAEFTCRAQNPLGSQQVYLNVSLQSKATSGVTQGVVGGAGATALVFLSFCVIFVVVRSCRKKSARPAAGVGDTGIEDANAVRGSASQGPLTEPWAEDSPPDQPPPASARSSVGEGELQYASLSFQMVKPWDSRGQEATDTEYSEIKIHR

SMILES	Percent Effect [1]	Percent Effect [2]	Percent Effect [3]	Percent Effect [4]	Percent Effect (Trypanosoma cruzi)	Percent Effect [5]	Percent Effect [6]	Percent Effect (Homo sapiens)	Percent Effect [7]	Percent Effect [8]	Percent Effect [9]
CCc1ccc(CN2CC[C@H]3C[C@H](c4nnc(C)[nH]4)O[C@@H]3C2)o1	-2%	0%	-2.87%	34.9%	9.52%	-6.79%	17.2%	9.84%	0%	-1.24%	-3.68%
NC(=O)COc1ccc(CNCc2ccc(F)cc2F)cc1	-2.69%	6.94%	-4.07%	9.21%	3.01%	24.7%	8.42%	-28.4%	9.47%	12.8%	-5.67%
COc1ccc(-c2nccnc2C2CCN(C(C)=O)CC2)cc1	-3.54%	25.7%	-4.6%	-7.08%	0.395%	-3.48%	11.7%	8.34%	1.07%	9.09%	-9.8%
Cn1ccnc1CN1CCC2(CC(=O)N(c3cccc(F)c3)C2)C1 (configuration not stated)	1.4%	10.4%	15%	-4.43%	-7.2%	7.1%	14.8%	6.27%	7.41%	14.1%	-7.71%
CC(C)n1ccnc1CN1CCCN(C(=O)CC2C=CCC2)CC1 (configuration not stated)	-5.72%	-1.27%	12.6%	-5.19%	-3.18%	-6.67%	17.8%	9.57%	-2.08%	-5.06%	-12.8%
CN(CC(=O)N1CCCC1c1cnn(C)c1)c1ccc(Cl)cn1 (configuration not stated)	-8.15%	7.89%	-2.82%	-3.87%	-7.56%	2.52%	7.19%	6.79%	2.46%	6.17%	0.471%
Cc1cc(C(=O)N[C@@H]2CCNC[C@H]2O)ccc1Cl	-1.58%	5.41%	1.58%	10.1%	6.56%	-1.91%	11.4%	-9.87%	6.88%	4.88%	-2.88%
COc1ncccc1NC(=O)NC1CCOc2ccccc21 (configuration not stated)	-1.57%	16.2%	-3.28%	8.29%	5.29%	-4.62%	8.08%	23.4%	6.93%	25.6%	-3.65%
CN(C)S(=O)(=O)c1ccc(CN2CCCC2c2ccccc2)o1 (configuration not stated)	-4.81%	-7.89%	2.57%	-3.79%	9.06%	2.88%	5.33%	15.1%	6.4%	23.5%	-6.96%
CCC(C)c1noc(C2CCN(C(=O)c3cccs3)CC2)n1 (configuration not stated)	-0.878%	7.79%	1.18%	3.86%	-2.65%	-2.76%	13.8%	23.9%	4.3%	11.1%	-1.15%
Cc1nc(C2CCCN2Cc2nc(C)c(C)o2)no1 (configuration not stated)	-2.9%	16.2%	-2.94%	-1.49%	-1.95%	1.29%	4.49%	-3.4%	13.9%	25.6%	-5.47%
Cc1ccc(C(=O)N2CCN(CC(O)c3ccc(F)cc3)CC2)s1 (configuration not stated)	-2.93%	7.89%	6.49%	18.1%	-0.564%	0.766%	4.34%	13.7%	5.39%	9.76%	-0.68%
CC(=O)N1CCC[C@H]1C(=O)NCCOc1cccc(Cl)c1	-0.692%	7.79%	-8.32%	-3.36%	4.31%	4.98%	13.7%	12.4%	6.8%	24.4%	-9.94%
COC(=O)N1CCCC(C(=O)NCc2cc3cccc(OC)c3o2)C1 (configuration not stated)	-4.05%	7.59%	3.35%	19.5%	-2.36%	2.28%	-2.54%	-18.3%	3.45%	8.86%	-3.44%
Cc1ccc(C(=O)N2CCSCC2)cc1NC(=O)Cn1cncn1	-4.05%	16.4%	-5.58%	10.2%	7.74%	-7.98%	17.6%	-4.75%	6.25%	18.5%	-7.01%
CS(=O)(=O)NCCCNC(=O)c1cccc(-n2cccc2)c1	-5.41%	15.8%	0.491%	-5%	2.04%	1.18%	15.8%	1.58%	1.06%	13%	-6.62%
CCc1nc(C2CCCN2Cc2nnc(Cc3ccccc3)o2)no1 (configuration not stated)	-3%	0%	2.23%	3.12%	8.52%	1.9%	5.25%	-2.79%	1.91%	2.35%	4.27%
Cc1cc(C)n(CC(=O)N2CCC(NS(=O)(=O)c3ccccc3)CC2)n1	-0.375%	13.2%	4.71%	6.53%	-1.32%	0.383%	4.84%	15.1%	1.47%	7.32%	-3.29%
Cn1cnc2c(N3CCCC3)nc(C3CCNCC3)cc21	-0.224%	13.3%	-2.65%	0.534%	0.965%	-48.6%	9.23%	1.97%	3.12%	20%	-8.26%
CN(Cc1nc(N)c2ccccc2n1)C1CCCN(c2cccnn2)C1 (configuration not stated)	-4.12%	-5.2%	-10.2%	5.86%	7.49%	-1.07%	13.3%	-0.131%	9.71%	14.6%	-9.67%
Cn1nc2c(cc1=O)CN(CC(=O)Nc1ccc(Cl)cn1)CC2	-3.42%	18.1%	-417%	5.46%	-0.291%	-1.32%	12.3%	-2.31%	-2.1%	-5.13%	-1.83%
CC1CCN(Cn2nc(-c3ccc(F)cc3)oc2=O)CC1	-2.94%	18.2%	4.52%	-5.3%	-7.12%	2.13%	6.42%	33%	5.83%	7.32%	-12.6%
